This note sets out measurements from ChEMBL document CHEMBL1961873, “Compounds: GSK PKIS; Assays: Nanosyn kinase panel” (2012).

Assay [1] addresses Serine/threonine-protein kinase PAK 6 (Homo sapiens) (UniProt Q9NQU5). As to conditions: at 1 µM.
Assay [2] deals with Tyrosine-protein kinase ABL1 (Homo sapiens), P00519 [E255K]. As to conditions: at 0.1 µM.
For assay [3] the test system is unchanged. As to conditions: at 1 µM.
Assay [4] relates to Tyrosine-protein kinase ABL1 (Homo sapiens), P00519 [H396P]. As to conditions: at 0.1 µM.
Assay [5] has the same test system. As to conditions: at 1 µM.
For assay [6], the system named is Tyrosine-protein kinase ABL1 (Homo sapiens), P00519 [M351T]. As to conditions: at 0.1 µM.
For assay [7] the test system is unchanged. As to conditions: at 1 µM.
Assay [8] deals with Tyrosine-protein kinase ABL1 (Homo sapiens), P00519 [Q252H]. As to conditions: at 0.1 µM.
Assay [9] has the same test system. As to conditions: at 1 µM.
The test system of assay [10] is Tyrosine-protein kinase ABL1 (Homo sapiens), P00519 [T315I]. As to conditions: at 0.1 µM.

Sequence of Serine/threonine-protein kinase PAK 6 (Homo sapiens) (Q9NQU5 whole entry, looked up): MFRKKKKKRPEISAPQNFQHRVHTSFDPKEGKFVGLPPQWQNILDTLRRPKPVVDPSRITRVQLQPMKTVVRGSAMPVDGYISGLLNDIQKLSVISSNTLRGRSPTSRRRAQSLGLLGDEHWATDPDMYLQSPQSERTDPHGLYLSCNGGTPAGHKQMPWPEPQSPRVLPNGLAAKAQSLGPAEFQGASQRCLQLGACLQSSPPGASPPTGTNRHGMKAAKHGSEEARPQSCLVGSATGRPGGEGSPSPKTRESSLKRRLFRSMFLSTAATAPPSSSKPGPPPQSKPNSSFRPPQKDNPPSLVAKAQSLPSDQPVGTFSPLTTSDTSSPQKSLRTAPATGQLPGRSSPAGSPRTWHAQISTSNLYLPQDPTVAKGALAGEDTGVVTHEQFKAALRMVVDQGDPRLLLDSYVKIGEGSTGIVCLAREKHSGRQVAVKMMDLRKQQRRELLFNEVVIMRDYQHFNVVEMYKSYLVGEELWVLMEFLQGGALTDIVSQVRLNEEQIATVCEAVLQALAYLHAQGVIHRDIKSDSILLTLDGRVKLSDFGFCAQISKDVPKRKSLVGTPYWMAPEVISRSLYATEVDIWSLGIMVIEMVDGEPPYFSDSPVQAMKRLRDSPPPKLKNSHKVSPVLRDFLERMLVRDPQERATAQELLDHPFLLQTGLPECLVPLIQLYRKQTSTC

As usually defined, the inhibition is the drop in the measured response relative to a control, in per cent. Turning to `CN(C)c1ccc2c(c1)/C(=C/Nc1ccc(S(N)(=O)=O)cc1)C(=O)N2`, the inhibition was -1.53% in assay [1]; 2.53% in assay [2]; 12.8% in assay [3]; 2.8% in assay [4]; 14.3% in [5]; 3.86% in assay [6]. Also, the inhibition was found to be 15.8% in assay [7], 4% in [8], 17.8% in assay [9] and 3.12% in assay [10].
For the compound `Fc1ccc(-c2ncn(C3CCNCC3)c2-c2ccnc(Oc3ccc(F)c(F)c3)n2)cc1`, the inhibition in [1] was -4.15%; in assay [2], 1.96%; in [3], 1.25%; in assay [4], 4%; in [5], 3.19%; in [6], -0.04%. Further, the inhibition in assay [7] was -0.02%; in assay [8], 2.26%; in [9], 2.39%; in assay [10], 0.22%.
`COc1cc2ncn(-c3cc(OCCc4ccccc4)c(C(N)=O)s3)c2cc1OC`: the inhibition is -0.86% in assay [1]; -1.76% in assay [2]; 6.39% in assay [3]; 2.33% in assay [4]; 10.4% in assay [5]; -0.05% in [6]. The inhibition was determined as 11.6% in assay [7], 0.95% in assay [8], 10.7% in [9] and 1.49% in [10].
With `Nc1nccc(-c2c(-c3ccc(F)cc3)ncn2C2CCC(O)CC2)n1` (stereo not given), the inhibition in assay [1] was -1.54%; in [2] it was 2.5%; in assay [3], 16.9%; in assay [4], 3.86%; in assay [5], 33.6%; in [6], 7.44%. Besides, the inhibition in [7] worked out at 36.6%; in assay [8], 5.19%; in [9], 33.9%; in [10] it was 6.26%.
In the case of `O=C(NCC1CC1)c1ccc(-c2cccc(C(=O)NC3CC3)c2)cc1`, the inhibition in assay [1] was 8.38%; in [2] it was 2.4%; in assay [3] it was 3.09%; in assay [4] it was 3.44%; in assay [5], 3.43%; in assay [6], 2.14%. Besides, the inhibition in [7] amounted to 4.08%; in [8], 2.78%; in [9], 4.27%; in assay [10], 2.52%.
In the case of `CCN(CC)Cc1ccc(Nc2nccc(-c3cnn4ncccc34)n2)cc1`, the inhibition in assay [1] is -2.98%; in [2], 2.66%; in assay [3] it was 22.6%; in [4] it was 8.9%; in assay [5], 37.5%; in [6] it was 4.62%. Also, the inhibition in [7] was determined as 37.4%; in assay [8], 8.65%; in assay [9], 43.2%; in assay [10] it was 7.91%.
Turning to `COc1cc(Nc2ncc3c(C)nc(-c4cccc(C(F)(F)F)c4)n3n2)cc(OC)c1OC`, the inhibition in [1] came to 11.2%; in assay [2] it was 2.21%; in assay [3], 7.54%; in [4], 5.06%; in assay [5] it was 12.7%; in assay [6], 1.36%. Also, the inhibition in assay [7] stood at 10.8%; in [8], 4.02%; in assay [9] it was 13.4%; in assay [10] it was 3.13%.
Turning to `CN(C)CCOc1ccc(-c2cc(-c3ccc4c(c3)CCC4=NO)c(-c3ccncc3)o2)cc1`, the inhibition is 1.93% in assay [1]; -1.95% in assay [2]; 7.95% in assay [3]; 1.96% in [4]; 20.9% in [5]; 3.15% in assay [6]. For the same compound, the inhibition in [7] turned out to be 19.9%; in assay [8] it was 4.54%; in assay [9], 34.5%; in assay [10], 1.35%.
For the compound `COc1cccc(-n2cnc3c(N/N=C/c4ccncc4)ncnc32)c1`, the inhibition in [1] was found to be 3.44%; in assay [2] it was 30.8%; in assay [3], 80.2%; in [4], 47.1%; in assay [5] it was 87.1%; in assay [6], 44.7%. Further, the inhibition in assay [7] was 88.1%; in [8], 40.1%; in assay [9], 84.2%; in [10], 1.94%.
`CCS(=O)(=O)c1ccc(OC)c(Nc2ncc(-c3ccccc3Cl)o2)c1`: the inhibition in assay [1] worked out at 0.05%; in assay [2], 2.3%; in assay [3] it was 16.3%; in assay [4], 5.27%; in [5], 23.2%; in assay [6], 5.47%. The inhibition in assay [7] stood at 22%; in assay [8], 5.67%; in [9], 26.3%; in [10] it was 3.23%.
As to `COc1cc(C)c(N(C)C(=O)CN(C)C)cc1Nc1nc(Nc2cccc(F)c2C(N)=O)c2cc[nH]c2n1`, the inhibition was -3.09% in [1]; -1.15% in assay [2]; 1.77% in assay [3]; 1.11% in [4]; -0.41% in assay [5]; 0.41% in assay [6]. The inhibition in assay [7] is -0.05%; in [8] it was 0.29%; in assay [9] it was 0.09%; in [10], 0.48%.
With `CCc1ccc(Oc2nccc(-c3c(-c4ccc(F)cc4)ncn3C3CCNCC3)n2)cc1`, the inhibition turned out to be 2.92% in assay [1]; 0.49% in [2]; 4.7% in [3]; 3.35% in [4]; 3.77% in assay [5]; 0.72% in assay [6]. For the same compound, the inhibition came to 1.75% in assay [7], 3.25% in assay [8], 3.37% in assay [9] and 2.83% in [10].
Turning to `NC(=O)Cc1ccccc1Oc1nccc(-c2c(-c3ccc(F)cc3)ncn2C2CCNCC2)n1`, the inhibition in [1] was -1.76%; in [2], 0.8%; in assay [3], 2.45%; in assay [4] it was 0.08%; in assay [5] it was -2.39%; in [6], -1.54%. For the same compound, the inhibition in assay [7] was -1.6%; in assay [8] it was 2.24%; in assay [9], 1.77%; in assay [10], 1.47%.
`COc1cccc(/C=N/Nc2ncnc3c2cnn3-c2cccc(OC)c2)c1`: the inhibition in assay [1] is -7.63%; in [2], 7.5%; in [3] it was 34.4%; in assay [4], 9.64%; in assay [5], 41.8%; in [6], 7.51%. In addition, the inhibition was 42% in assay [7], 12.9% in assay [8], 54.9% in [9] and 3.28% in assay [10].
Turning to `NC(=O)c1ccc(Oc2nccc(-c3c(-c4ccc(F)cc4)ncn3C3CCNCC3)n2)cc1`, the inhibition in assay [1] was -4.13%; in assay [2], 2.12%; in assay [3] it was 3.91%; in assay [4], 5.26%; in [5] it was 5.53%; in assay [6], -1.3%. The inhibition was -0.09% in assay [7], 2.63% in assay [8], 7.69% in [9] and 3.03% in assay [10].
With `C#Cc1cccc(Nc2ncnc3ccc(OCCCCNCCS(C)(=O)=O)cc23)c1`, the inhibition in assay [1] was -2.58%; in assay [2], 4.64%; in assay [3], 19.7%; in assay [4], 7.05%; in [5], 23%; in [6], 4.14%. Further, the inhibition is 19.2% in assay [7], 6.79% in assay [8], 22.7% in [9] and 3.9% in assay [10].
In the case of `COc1cc2ncn(-c3cc(OCc4cccs4)c(C(N)=O)s3)c2cc1OC`, the inhibition in assay [1] stood at 11%; in [2] it was 2.64%; in assay [3], 29.8%; in [4], 10.9%; in assay [5] it was 51.6%; in assay [6], 7.47%. Also, the inhibition was 50.4% in assay [7], 8.78% in assay [8], 46.3% in assay [9] and 12.2% in assay [10].
